Data as given in PubChem BioAssay AID2313 (Broad Institute, 2010).
About 460 (2.1%) of roughly 22,000 compounds were called active. Another 2% or so got no clear call; they are omitted.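 Rule for the calls: active = mean inhibition across valid replicates above about 65% (limit read from the data); inconclusive = mean under the limit, yet half or more replicates past it; inactive = the rest.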 The sample as a whole holds a higher share of actives than the screen did.

Assay: Hedgehog pathway signaling inhibitors, primary screen, luminescence, Shh-LIGHT2 cells, Gli-luciferase (AID 2313);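 note: pathway switched on by Shh-conditioned medium diluted 1 in 25 in low serum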
Settings: Shh-LIGHT2 Gli-luciferase reporter, 30 h; stronger effect = higher value

SMILES	inhibition
CC(C)Nc1nc(Cl)nc(NC(C)C)n1	-55.8% (inactive)
CC=C1CN2C3CC1C1(C(=O)OC)C2CC2(c4ccccc4N(C)C32)C1O (stereo not given)	11.9% (inactive)
CC(C)[C@@]1(NC(=O)[C@@H]2CC3c4cccc5[nH]cc(c45)C[C@H]3N(C)C2)O[C@@]2(O)[C@@H]3CCCN3C(=O)[C@H](Cc3ccccc3)N2C1=O (stereo not given in full)	21.5% (inactive)
COC(/C=C/CC/C=C/C(=O)O)C(O)C(C)C(O)/C(C)=C/C(C)C(=O)CCCC1CC(=O)NC(=O)C1 (stereo not given)	-22.8% (inactive)
CN(C)C(=O)Oc1cc(OC(=O)N(C)C)cc(C(O)CNC(C)(C)C)c1 (stereo not given)	33.4% (inactive)
CCCCC/C=C\C/C=C\C/C=C\C/C=C\CCCCCC(=O)NCCO	-36.6% (inactive)
C=CC(C)(C)c1cc2cc3c(cc2oc1=O)O[C@H](C(C)(C)O)C3	-36.2% (inactive)
CC(C)c1c(CN(C)C(C)Cc2ccccc2)n(C)n(-c2ccccc2)c1=O (stereo not given)	-38.5% (inactive)
CCCCC/C=C\C/C=C\C/C=C\CCCCCCC(=O)NCCO	-2.94% (inactive)
COc1c(C(C)C)cc2c(c1O)[C@@]1(C(=O)O)CCCC(C)(C)C1CC2 (stereo not given in full)	-14.7% (inactive)
O=C(c1ccccc1)C12CN3CN(CN(C3)C1)C2	-5.62% (inactive)
CCCCCCCCCCCCCC(=O)O[C@@H]1[C@@H](C)[C@@]2(O)[C@@H](C=C(CO)C[C@]3(O)C(=O)C(C)=C[C@@H]23)[C@@H]2C(C)(C)[C@]12OC(C)=O	87% (active)
C[C@@H]1O[C@@H](O[C@@H]2C=C3CC[C@@H]4C(C[C@@H](O)[C@]5(C)[C@@H](c6ccc(=O)oc6)CC[C@]45O)[C@@]3(C)CC2)[C@H](O)[C@H](O)[C@H]1O[C@@H]1O[C@H](CO)[C@@H](O)[C@H](O)[C@H]1O (stereo not given in full)	-37.6% (inactive)
c1ccc2c(c1)[I+]c1ccccc1-2	88.8% (active)
C[C@H]1CCC/C=C/C2C[C@H](O)C[C@H]2[C@H](O)/C=C\C(=O)O1 (stereo not given in full)	107% (active)
